Test results taken from article PMC7862700, “An all-to-all approach to the identification of sequence-specific readers for epigenetic DNA modifications on cytosine”.

What was measured:
Test in all cases: DAPPL (digital affinity profiling via proximity ligation, sequencing); 10 mM Tris-HCl pH 7.5, 50 mM NaCl, 1 mM DTT, 4% glycerol, room temperature, 30 min; GST-TFs on glutathione beads, 16-mer random dsDNA library, 0.1% formaldehyde crosslink after washing; high values mean tight binding
Details in all cases: protein: recombinant; tags: N-terminal GST; dsDNA, one strand shown
FLI1 = molecular target: T1, FLI1 (Homo sapiens, UniProt Q01543 1-452)
T1 sequence: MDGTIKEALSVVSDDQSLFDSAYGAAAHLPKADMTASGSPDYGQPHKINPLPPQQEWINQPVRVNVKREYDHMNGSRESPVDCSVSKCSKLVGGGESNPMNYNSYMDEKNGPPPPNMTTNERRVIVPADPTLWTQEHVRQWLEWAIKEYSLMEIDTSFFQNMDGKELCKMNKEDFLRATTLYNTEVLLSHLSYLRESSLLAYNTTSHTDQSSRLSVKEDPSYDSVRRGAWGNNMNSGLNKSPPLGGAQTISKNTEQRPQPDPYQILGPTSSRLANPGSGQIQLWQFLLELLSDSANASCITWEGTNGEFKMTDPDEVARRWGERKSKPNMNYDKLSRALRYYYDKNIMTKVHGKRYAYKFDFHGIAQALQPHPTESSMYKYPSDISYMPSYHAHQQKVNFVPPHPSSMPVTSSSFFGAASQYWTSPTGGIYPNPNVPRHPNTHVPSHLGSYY
Procedure, shortened: (§1)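 The binding signal reported is, for every hexamer, its read frequency for a factor over its read frequency for the tag-only sample. Reads came from pools of yeast-expressed, GST-fused human transcription factors on glutathione beads, barcoded with DNA and mixed with that sample, which were incubated with 200 nmole of a random double-stranded 16-mer DNA library in Tris/NaCl/DTT/glycerol buffer at room temperature for 30 min. After washing, the pools were crosslinked with 0.1% formaldehyde, proximity-ligated with BsaI/T4 ligase for 1 h at 37 °C, PCR-amplified and sequenced on an Illumina NextSeq500.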

ELK1 = molecular target: T2, ELK1 (Homo sapiens, UniProt P19419 1-428)
T2 sequence: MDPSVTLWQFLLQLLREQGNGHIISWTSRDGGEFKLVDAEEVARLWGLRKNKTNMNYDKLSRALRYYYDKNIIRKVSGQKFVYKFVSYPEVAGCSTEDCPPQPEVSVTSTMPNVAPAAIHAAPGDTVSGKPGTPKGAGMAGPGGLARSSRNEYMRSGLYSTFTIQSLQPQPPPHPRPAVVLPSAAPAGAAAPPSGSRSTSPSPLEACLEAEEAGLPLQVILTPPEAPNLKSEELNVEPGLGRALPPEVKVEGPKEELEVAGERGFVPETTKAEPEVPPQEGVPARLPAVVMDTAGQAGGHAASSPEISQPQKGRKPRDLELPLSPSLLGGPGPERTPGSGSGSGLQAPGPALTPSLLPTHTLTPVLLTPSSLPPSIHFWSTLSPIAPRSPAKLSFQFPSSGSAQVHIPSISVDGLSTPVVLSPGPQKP
Procedure, shortened: as §1

GABPA = molecular target: T3, GABPA (Homo sapiens, UniProt Q06546 1-454)
T3 sequence: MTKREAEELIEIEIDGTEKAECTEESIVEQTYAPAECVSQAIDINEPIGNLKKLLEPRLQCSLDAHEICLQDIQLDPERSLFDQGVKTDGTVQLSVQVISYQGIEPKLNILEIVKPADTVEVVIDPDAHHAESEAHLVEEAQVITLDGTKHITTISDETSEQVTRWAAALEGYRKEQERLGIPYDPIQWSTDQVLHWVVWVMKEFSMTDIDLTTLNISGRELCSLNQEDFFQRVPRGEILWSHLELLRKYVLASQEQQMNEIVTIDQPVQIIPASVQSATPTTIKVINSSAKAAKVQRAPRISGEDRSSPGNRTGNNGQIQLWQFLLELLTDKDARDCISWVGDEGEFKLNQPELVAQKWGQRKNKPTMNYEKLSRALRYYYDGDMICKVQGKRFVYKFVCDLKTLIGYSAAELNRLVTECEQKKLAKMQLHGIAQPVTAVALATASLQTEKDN
Procedure, shortened: as §1

ERG = molecular target: T4, ERG (Homo sapiens, UniProt P11308 1-479)
T4 sequence: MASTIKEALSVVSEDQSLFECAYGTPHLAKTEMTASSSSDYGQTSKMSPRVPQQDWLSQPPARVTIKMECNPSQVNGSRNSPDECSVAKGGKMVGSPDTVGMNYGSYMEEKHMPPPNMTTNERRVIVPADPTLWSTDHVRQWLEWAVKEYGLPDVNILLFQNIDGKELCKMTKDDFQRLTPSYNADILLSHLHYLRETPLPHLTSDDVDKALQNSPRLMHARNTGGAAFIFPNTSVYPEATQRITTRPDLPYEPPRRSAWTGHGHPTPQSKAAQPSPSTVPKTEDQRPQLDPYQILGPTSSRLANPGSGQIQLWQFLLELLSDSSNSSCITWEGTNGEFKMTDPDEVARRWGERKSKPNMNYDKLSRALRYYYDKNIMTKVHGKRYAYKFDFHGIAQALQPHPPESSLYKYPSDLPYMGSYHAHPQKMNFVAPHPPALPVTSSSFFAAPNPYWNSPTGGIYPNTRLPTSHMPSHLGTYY
Procedure, shortened: as §1

ELF1 = ELF1 (Homo sapiens, UniProt P32519 1-619)
Procedure, shortened: as §1

EHF = molecular target: T5, EHF (Homo sapiens, UniProt Q9NZC4 1-300)
T5 sequence: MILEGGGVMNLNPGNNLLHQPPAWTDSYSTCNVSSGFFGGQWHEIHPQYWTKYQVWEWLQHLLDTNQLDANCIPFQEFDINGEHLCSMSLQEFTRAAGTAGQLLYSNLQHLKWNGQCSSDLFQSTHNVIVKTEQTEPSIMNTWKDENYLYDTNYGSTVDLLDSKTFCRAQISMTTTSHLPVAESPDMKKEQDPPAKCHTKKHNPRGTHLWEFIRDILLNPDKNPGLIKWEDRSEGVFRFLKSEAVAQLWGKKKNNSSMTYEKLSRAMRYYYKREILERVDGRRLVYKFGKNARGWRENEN
Procedure, shortened: as §1

SPI1 = SPI1 (Homo sapiens, UniProt P17947 1-270)
Procedure, shortened: as §1

SPIB = SPIB (Homo sapiens, UniProt Q01892 1-262)
Procedure, shortened: as §1

ELK3 = molecular target: T6, ELK3 (Homo sapiens, UniProt P41970 1-407)
T6 sequence: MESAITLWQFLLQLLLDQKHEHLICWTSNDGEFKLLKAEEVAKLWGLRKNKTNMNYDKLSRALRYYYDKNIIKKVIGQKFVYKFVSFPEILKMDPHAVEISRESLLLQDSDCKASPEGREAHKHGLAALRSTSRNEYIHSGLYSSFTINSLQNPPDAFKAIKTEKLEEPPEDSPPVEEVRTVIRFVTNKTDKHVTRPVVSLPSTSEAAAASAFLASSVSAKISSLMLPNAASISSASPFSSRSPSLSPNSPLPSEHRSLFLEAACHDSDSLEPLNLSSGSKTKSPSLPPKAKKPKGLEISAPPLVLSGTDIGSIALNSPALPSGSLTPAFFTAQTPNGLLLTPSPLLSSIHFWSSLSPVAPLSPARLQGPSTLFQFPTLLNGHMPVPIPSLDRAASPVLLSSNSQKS
Procedure, shortened: as §1

Sequence of ELF1 (P32519 whole entry): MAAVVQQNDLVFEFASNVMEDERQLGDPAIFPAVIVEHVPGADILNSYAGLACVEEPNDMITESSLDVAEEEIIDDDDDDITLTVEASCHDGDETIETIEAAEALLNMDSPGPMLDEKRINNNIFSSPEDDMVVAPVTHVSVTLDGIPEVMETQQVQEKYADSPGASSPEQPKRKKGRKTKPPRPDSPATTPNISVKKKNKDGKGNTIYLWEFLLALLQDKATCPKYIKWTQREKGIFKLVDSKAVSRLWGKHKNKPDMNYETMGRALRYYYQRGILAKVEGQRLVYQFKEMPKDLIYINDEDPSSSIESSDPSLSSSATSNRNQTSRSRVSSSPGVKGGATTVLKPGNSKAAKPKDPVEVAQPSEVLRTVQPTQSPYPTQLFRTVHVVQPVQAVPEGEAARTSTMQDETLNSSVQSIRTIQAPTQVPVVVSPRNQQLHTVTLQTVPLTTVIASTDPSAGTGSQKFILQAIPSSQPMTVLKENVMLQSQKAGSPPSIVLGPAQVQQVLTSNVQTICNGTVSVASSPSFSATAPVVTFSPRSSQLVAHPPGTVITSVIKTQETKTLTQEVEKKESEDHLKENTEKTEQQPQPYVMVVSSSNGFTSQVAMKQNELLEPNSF
Sequence of SPIB (Q01892 whole entry): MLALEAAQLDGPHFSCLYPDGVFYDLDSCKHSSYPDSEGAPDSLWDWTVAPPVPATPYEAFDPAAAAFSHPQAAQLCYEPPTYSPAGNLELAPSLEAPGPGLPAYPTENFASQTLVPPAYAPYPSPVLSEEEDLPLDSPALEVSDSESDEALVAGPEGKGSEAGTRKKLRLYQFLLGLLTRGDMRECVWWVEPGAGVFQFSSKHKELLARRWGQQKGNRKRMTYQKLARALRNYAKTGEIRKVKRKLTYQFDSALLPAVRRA

| Sequence | binding signal (FLI1) | binding signal (ELK1) | binding signal (GABPA) | binding signal (ERG) | binding signal (ELF1) | binding signal (EHF) | binding signal (SPI1) | binding signal (SPIB) | binding signal (ELK3) |
| --- | --- | --- | --- | --- | --- | --- | --- | --- | --- |
| TGGCCC | 1.02 fold enrichment (6-mer frequency, TF over GST control) | 1.13 fold enrichment (6-mer frequency, TF over GST control) | 1.24 fold enrichment (6-mer frequency, TF over GST control) | 1.13 fold enrichment (6-mer frequency, TF over GST control) | 1.05 fold enrichment (6-mer frequency, TF over GST control) | 1.02 fold enrichment (6-mer frequency, TF over GST control) | 1.17 fold enrichment (6-mer frequency, TF over GST control) | 1.12 fold enrichment (6-mer frequency, TF over GST control) | 1.16 fold enrichment (6-mer frequency, TF over GST control) |
| ACTTAA | 1.17 fold enrichment (6-mer frequency, TF over GST control) | 1.23 fold enrichment (6-mer frequency, TF over GST control) | 1.22 fold enrichment (6-mer frequency, TF over GST control) | 1.11 fold enrichment (6-mer frequency, TF over GST control) | 1.18 fold enrichment (6-mer frequency, TF over GST control) | 1.31 fold enrichment (6-mer frequency, TF over GST control) | 1.24 fold enrichment (6-mer frequency, TF over GST control) | 1.18 fold enrichment (6-mer frequency, TF over GST control) | 1.24 fold enrichment (6-mer frequency, TF over GST control) |
| TTAAAT | 1.17 fold enrichment (6-mer frequency, TF over GST control) | 1.11 fold enrichment (6-mer frequency, TF over GST control) | 1.1 fold enrichment (6-mer frequency, TF over GST control) | 1.11 fold enrichment (6-mer frequency, TF over GST control) | 1.19 fold enrichment (6-mer frequency, TF over GST control) | 1.14 fold enrichment (6-mer frequency, TF over GST control) | 1.12 fold enrichment (6-mer frequency, TF over GST control) | 1.13 fold enrichment (6-mer frequency, TF over GST control) | 1.25 fold enrichment (6-mer frequency, TF over GST control) |
| CTCACC | 1.26 fold enrichment (6-mer frequency, TF over GST control) | 1.32 fold enrichment (6-mer frequency, TF over GST control) | 1.32 fold enrichment (6-mer frequency, TF over GST control) | 1.13 fold enrichment (6-mer frequency, TF over GST control) | 1.2 fold enrichment (6-mer frequency, TF over GST control) | 1.24 fold enrichment (6-mer frequency, TF over GST control) | 1.24 fold enrichment (6-mer frequency, TF over GST control) | 1.34 fold enrichment (6-mer frequency, TF over GST control) | 1.3 fold enrichment (6-mer frequency, TF over GST control) |
| TGAAAC | 1.31 fold enrichment (6-mer frequency, TF over GST control) | 1.29 fold enrichment (6-mer frequency, TF over GST control) | 1.25 fold enrichment (6-mer frequency, TF over GST control) | 1.16 fold enrichment (6-mer frequency, TF over GST control) | 1.4 fold enrichment (6-mer frequency, TF over GST control) | 1.28 fold enrichment (6-mer frequency, TF over GST control) | 1.28 fold enrichment (6-mer frequency, TF over GST control) | 1.18 fold enrichment (6-mer frequency, TF over GST control) | 1.33 fold enrichment (6-mer frequency, TF over GST control) |
| CGAAAA | 1.07 fold enrichment (6-mer frequency, TF over GST control) | 1.07 fold enrichment (6-mer frequency, TF over GST control) | 1.17 fold enrichment (6-mer frequency, TF over GST control) | 1.06 fold enrichment (6-mer frequency, TF over GST control) | 1.05 fold enrichment (6-mer frequency, TF over GST control) | 1.14 fold enrichment (6-mer frequency, TF over GST control) | 1.1 fold enrichment (6-mer frequency, TF over GST control) | 1.04 fold enrichment (6-mer frequency, TF over GST control) | 1.01 fold enrichment (6-mer frequency, TF over GST control) |
| ATTGTC | 1.17 fold enrichment (6-mer frequency, TF over GST control) | 1.07 fold enrichment (6-mer frequency, TF over GST control) | 1.16 fold enrichment (6-mer frequency, TF over GST control) | 1.13 fold enrichment (6-mer frequency, TF over GST control) | 1.13 fold enrichment (6-mer frequency, TF over GST control) | 1.08 fold enrichment (6-mer frequency, TF over GST control) | 1.05 fold enrichment (6-mer frequency, TF over GST control) | 1.14 fold enrichment (6-mer frequency, TF over GST control) | 1.35 fold enrichment (6-mer frequency, TF over GST control) |
